Only some compounds are listed: those with a hit (about 2.9% of all), similar ones and a draw of the others.
PvdQ inh – P. aeruginosa PvdQ acylase inhibitors, primary screen, biochemical, fluorescence, plate reader and imaging, single point; purified PvdQ acylase; 340,000 tested, 0.063% active; inhibition, % at 10 µM; PvdQ acylase [Pseudomonas aeruginosa LESB58]; in the data active = inhibition above about 30%, passing the limit was not always enough; inconclusive = no clear call, values can overlap the other calls;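 note: 0% = vehicle neutral wells and 100% = reference inhibitor wells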
Vif inh – HIV Vif self-association inhibitors, primary screen, imaging, HEK293T, single point; HEK293T cells, Vif self-association by quenched fluorescence, 24 h; inhibition, % at 7.49 µM; 340,000 tested, 0.35% active; AID 602346, 2012; in the data active = inhibition above about 50%, passing the limit was not always enough; inconclusive = no clear call, values can overlap the other calls; inactive = below about 31%
esBAF inh – Bmi1 luciferase reporter increase in mESCs, primary screen, esBAF inhibitor project, mouse ES cells, Bmi1 luciferase knock-in, single point | 24 h; 100% = twice the neutral-well signal | reporter increase, % at 12.5 µM | 350,000 tested, 2% active; in the data active = activation above about 40%; inconclusive = no clear call, values can overlap the other calls;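 note: 0% = median of the plate's neutral control wells and 100% = double that signal; a rise in the Bmi1 reporter signal indicates esBAF inhibition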
N-glyco inh – increase of ERlucT glycosylation luciferase signal, primary screen, N-linked glycosylation inhibitor project, D54 ERlucT cells, luminescence, set 2; D54 ERlucT glycosylation luciferase reporter, 24 h; percent of 100 nM tunicamycin response; reporter increase, % at 12.5 µM; 360,000 tested, 0.23% active; AID 588692, 2011;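 active = mean luciferase reporter signal, scaled so untreated is 0 and the glycosylation-blocking control 100, at or above a set limit in every replicate; inconclusive = mean reaches the limit but not every replicate does; inactive = mean below the limit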;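 note: luciferase carries N-glycosylation sites so blocking glycosylation raises the light; 0% = median of neutral control wells and 100% = median of 100 nM tunicamycin wells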
Wnt act – Wnt/beta-catenin pathway activators, primary screen, cell-based, plate reader, single point; Wnt/beta-catenin reporter cell assay, activator; activation, % at 9.35 µM; 300,000 tested, 1.2% active; AID 743398, 2014; in the data active = activation above about 30%, passing the limit was not always enough; inconclusive = no clear call, values can overlap the other calls;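 note: 0% = neutral control wells and 100% = positive control wells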
MITF TRPM1 HTS – activators of MITF-driven TRPM1 promoter reporter, primary screen, cell-based, SK-MEL-5, luciferase, single point; SK-MEL-5 TRPM1-promoter luciferase, 24 h; % of positive control, neutral wells = 0; activation, % at 12.5 µM; 300,000 tested, 0.75% active;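 active = mean activation of at least 80% with every replicate also reaching 80%; inconclusive = mean reaches 80% but some replicate falls short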;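 note: 0% = neutral control wells and 100% = parthenolide positive control wells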
* = called active by the depositor; u = inconclusive; x = no result shown.

SMILES | PvdQ inh | Vif inh | esBAF inh | N-glyco inh | Wnt act | MITF TRPM1 HTS
CC(C)(C)C(=O)Nc1ccc(C(=O)OC2CCCCC2)cc1 | 15 | 14 | 64* | -8 | x | 105*
NCC[C@@H]1CC[C@@H](NC(=O)C2CCCCC2)[C@H](CO)O1 | x | x | -7 | x | x | x
O=C(O)c1ccc(N/N=C/C=C/c2ccccc2[N+](=O)[O-])cc1 | 12 | 54* | 79* | 4 | 10 | 112*
Cc1cc(C)c2c(N)c3ccccc3nc2n1 | -19 | -22 | 3 | 123* | -1 | x
Cc1csc2nc(CSc3nc4ccccc4o3)cn12 | -6 | -3 | 44* | -2 | 34* | u
O=C(Cc1ccccn1)NCC[C@H]1CC[C@@H](NC(=O)CN2CCOCC2)[C@H](CO)O1 | x | x | -1 | x | x | x
c1ccc(C2OCC3(CO2)COC(c2ccccc2)OC3)cc1 (stereo unspecified) | -15 | 7 | -3 | 1 | -3 | x
C[C@@H]1CN([C@H](C)CO)C(=O)CCCn2cc(nn2)CO[C@@H]1CN(C)S(=O)(=O)c1ccc(Cl)cc1 | x | x | 2 | x | x | x
Cc1nc(NCc2ccccc2)sc1C(=O)Nc1ccccc1 | 2 | 2 | 59* | 0 | 6 | 54
COc1ccc(NC(=O)c2cc(C)on2)cc1OC | -1 | 1 | 10 | 2 | x | 0
C[C@H]1CCCCO[C@H](CN(C)C(=O)NC2CCCCC2)[C@@H](C)CN([C@@H](C)CO)C(=O)c2cc(NC(=O)c3ccccc3)ccc2O1 | x | x | -2 | x | x | x
COc1ccc(C(=O)O/N=C(\N)c2ccncc2)cc1OC | 7 | 4 | 23 | 1 | x | 14
COc1ccc(S(=O)(=O)N(C)C[C@@H]2Oc3c(NC(=O)C4CCOCC4)cccc3C(=O)N([C@H](C)CO)C[C@H]2C)cc1 | x | x | 0 | x | x | x
CCN1C(=O)S/C(=C\c2ccc(N3CCOCC3)cc2C)C1=O | -1 | 14 | 55* | -8 | 81* | 66
CCN(CC)c1ccc(/C=C(\C#N)c2ccccn2)cc1 | 9 | 3 | -16 | -14 | x | 29
O=C(Cc1cccs1)NCCc1ccc(F)cc1 | -22 | 1 | 3 | -1 | 0 | 2
c1ccc2[nH]c(-c3ccnc4ccccc34)nc2c1 | -13 | 9 | 27 | 1 | 38* | 18
COc1ccc(-c2c(-c3cc(OC)cc(OC)c3)n(C)c3ccc(Br)cc23)cc1 | -17 | -3 | 4 | 2 | 1 | -2
Cc1c(C(=O)/C=C/c2ccccc2F)c2cc(O)ccc2n1C | x | x | 57* | -3 | -4 | x
Cc1ccnc(SCC(=O)c2cccs2)n1 | 8 | -2 | x | -2 | 44* | 93*
O=C(NCC(=O)N1CCN(Cc2ccccc2)CC1)c1cccs1 | -6 | 3 | 49* | -5 | -2 | 46
COCCN(C(=O)c1ccco1)c1nc(-c2ccccc2)cs1 | -14 | -4 | 35 | -2 | 1 | 6
COc1cccc(S(=O)(=O)Nc2ccc3c(c2)[C@@H]2C[C@@H](CC(=O)NCCc4ccccc4)O[C@@H](CO)[C@@H]2O3)c1 | x | x | 24 | x | x | x
CO[C@H]1CN(C)C(=O)c2cc(NC(=O)C3CCCCC3)ccc2OC[C@@H](C)N(Cc2nccs2)C[C@H]1C | x | x | 12 | x | x | x
CCc1cccc2c(C(=O)COC(=O)c3ccc(O)cc3)c[nH]c12 | -11 | -10 | 49* | 0 | 3 | 11
SMILES | PvdQ inh | Vif inh | esBAF inh | N-glyco inh | Wnt act | MITF TRPM1 HTS
COc1ccc(Nc2oc(COc3cccc(C)c3)nc2C#N)cc1 | -9 | 5 | -11 | -11 | 43* | 21
CCC(=O)Nc1cc(C(=O)OCC(=O)c2ccccc2Cl)ccc1C | -17 | 3 | 64* | 0 | 35* | x
COc1ccc(Cc2c(C(C)(C)C)nc3ccc(Br)cn23)c(C)c1 | x | x | -1 | 0 | -1 | x
O=C(c1ccc(Cl)c(Cl)c1)N(Cc1ccco1)c1ccc(O)cc1 | -4 | 54* | 6 | -5 | x | -5
CCC1(CC)NC(=O)N(CC(=O)Nc2ccc(OCc3ccccc3)cc2)C1=O | -19 | 55* | 15 | -1 | 4 | 14
CSc1nnc(NC(=O)C2CCCCC2)s1 | -10 | 3 | 45* | 1 | 12 | 34
CNS(=O)(=O)c1cc(NC(=O)c2cccc3cccnc23)ccc1C | -18 | -10 | 25 | 4 | 10 | 15
